Results filed as inconclusive are left out. The source made the active and inactive calls. Calls come from the whole dose curve; as a rule, active = well fitted curve in the direction sought with a large enough effect; inconclusive = small, poorly fitted or top-dose-only effect, or another doubt; inactive = no such curve, though single readings can be large; an effect the other way counts as inactive or inconclusive.
Assays:
[1] = biological target: Glutathione peroxidase 1 (Homo sapiens) (UniProt P07203); test: Primary qHTS Assay for Inhibitors of Recombinant Selenoprotein Glutathione Peroxidase 1 (GPX1) (AID 1845191); note: nearly all actives have a fitted effect of over 65% in size; for activity, negative = inhibition: % is set by controls: 0 for no effect and ±100 for the full control effect
Summary of the method: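 Recombinant GPX1 (10 nM final) was preincubated with compound for 30 min at room temperature, then reacted with 1 mM GSH, 0.5 mM CHP, 0.5 mM NADPH and 100 nM glutathione reductase; NADPH fluorescence (340/450 nm) was read at 0 and 15 min.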

[2] = biological target: Phospholipid hydroperoxide glutathione peroxidase GPX4 (Homo sapiens) (UniProt P36969); test: Primary qHTS Assay for Inhibitors of Recombinant Selenoprotein Glutathione Peroxidase 4 (GPX4) (AID 1845192); note: nearly all actives have a fitted effect of over 65% in size; for activity change, negative = inhibition: series mostly up to about 50 µM; % is set by controls: 0 for no effect and ±100 for the full control effect
Summary of the method: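 GR-coupled readout: 100 nM GR, 1 mM GSH, 0.5 mM NADPH; NADPH fluorescence (ex 340/em 450 nm) read at t=0 and after 15 min RT. GPX4 200 nM, preincubated 30 min with compound; substrate 0.5 mM CHP.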

[3] = biological target: Luciferin 4-monooxygenase (Photinus pyralis) (UniProt P08659); test: Primary firefly luciferase (FLuc) qHTS assay for identification of artifact compounds. (AID 1845220); note: nearly all actives have a fitted effect of over 60% in size;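 for activity change, negative = inhibition: series mostly up to about 54 µM; plate controls were DMSO vehicle for no effect and no enzyme for full effect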
Summary of the method: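 Reaction readout was CCD-imaged luminescence, taken 5 min after adding 10 nM purified firefly enzyme to compound-treated wells holding 10 uM luciferin and ATP in pH 7.6 buffer.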

[4] = Primary fluorescence-based thiol-reactive (MSTI) qHTS assay for identification of artifact compounds. (AID 1845221);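 note: series mostly up to about 54 µM; thiol-reactive compounds lower the probe fluorescence signal; nearly all actives have a fitted effect of over 65% in size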
Summary of the method: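 Probe: MSTI 4 uM, PBS pH 7.4, 2% DMSO. Incubation 1 h, RT, light-protected. Readout fluorescence 525/598 nm.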

[5] = Primary redox qHTS assay for identification of artifact compounds. (AID 1845223);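 note: 0% = DMSO and 100% = reference compound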
Summary of the method: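 Amplex Red (25 uM) and HRP (250 mU/mL) in HBSS, with compounds for 15 min, then 250 uM DTT for 30 min, room temperature, dark. Fluorescence 525/598 nm read; normalized to DMSO and 10 uM DA3003; Hill fit.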

[6] = test system: Nanoluciferase (engineered Oplophorus gracilirostris luciferase); test: Primary Nanoluciferase (NLuc) qHTS assay for identification of artifact compounds. (AID 1845222);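 note: NLuc secreted into diluted conditioned medium of S16 cells; series mostly up to about 54 µM; 0% = DMSO and -100% = no enzyme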
Summary of the method: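 Concentration-response data were obtained by luminescence after 5 min with Nano-Glo substrate at 1:100. The enzyme was diluted S16 NLuc-expressing cell medium, preincubated with compound for 15 min at RT. Curves were fitted with a 4-parameter Hill model.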

Sequence of Glutathione peroxidase 1 (Homo sapiens) (P07203 whole entry, looked up): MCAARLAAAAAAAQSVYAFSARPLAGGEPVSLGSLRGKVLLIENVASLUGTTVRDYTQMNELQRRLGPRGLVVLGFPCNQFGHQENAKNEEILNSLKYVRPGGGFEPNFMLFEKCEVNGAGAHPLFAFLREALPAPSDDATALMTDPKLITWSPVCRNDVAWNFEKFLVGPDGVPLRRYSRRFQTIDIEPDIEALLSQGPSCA
Sequence of Phospholipid hydroperoxide glutathione peroxidase GPX4 (Homo sapiens) (P36969 whole entry, looked up): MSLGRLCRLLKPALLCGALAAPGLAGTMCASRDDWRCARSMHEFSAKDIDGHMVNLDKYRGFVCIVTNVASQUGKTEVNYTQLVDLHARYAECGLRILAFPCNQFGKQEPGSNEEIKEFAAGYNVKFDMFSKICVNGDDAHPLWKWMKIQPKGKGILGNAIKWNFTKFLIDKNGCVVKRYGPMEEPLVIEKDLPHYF

COc1ccc(NC(=O)c2ccc(-c3ccc(C(N)=O)cc3C)cc2)cc1N1CCN(C)CC1
inactive: Potency [1] | Potency [2] | Potency [3] | Potency [4] | Potency [5]

COc1ccccc1Oc1c(NS(=O)(=O)c2ccc(C)cn2)nc(-c2ccncc2)nc1OC
inactive: Potency [1] | Potency [2] | Potency [3] | Potency [4] | Potency [5]

O=C1C[C@@]2(C(=O)N1)C(=O)N(Cc1ccc(Br)cc1F)C(=O)c1cccn12
inactive: Potency [1] | Potency [2] | Potency [3] | Potency [4] | Potency [5]

CN1CCN(C2=Nc3ccccc3Nc3ccc(O)cc32)CC1
inactive: Potency [1] | Potency [2] | Potency [3] | Potency [6]

CC1(C(=O)O)CC[C@]2(C(=O)OC3OC(CO)C(O)C(O)C3O)CC[C@]3(C)C(=CCC4[C@@]5(C)CC[C@H](OC6OCC(O)C(O)C6OC6OC(CO)C(O)C(O)C6O)C(C)(C)C5CC[C@]43C)C2C1 (some centres not stated)
inactive: Potency [1] | Potency [2] | activity change, negative = inhibition [3] 0.425% [at 11.6 µM] | activity, negative = inhibition [6] 1.15% [at 11.6 µM]

C[C@H]1[C@H](C)CC[C@]2(C(=O)OC3OC(CO)C(O)C(O)C3O)CC[C@]3(C(=O)O)C(=CCC4[C@@]5(C)CC[C@H](O[C@@H]6O[C@@H](C)[C@H](OC7OC(CO)C(O)C(O)C7O)[C@@H](O)[C@H]6O)C(C)(C)C5CC[C@]43C)[C@H]12 (some centres not stated)
inactive: Potency [1] | Potency [2] | activity change, negative = inhibition [3] -5.72% [at 11.6 µM] | activity, negative = inhibition [6] 1.44% [at 11.6 µM]

C/C=C1/[C@H](O[C@@H]2O[C@H](CO)[C@@H](O)[C@H](O)[C@H]2O)OC=C(C(=O)OC)[C@H]1CC(=O)OCCc1ccc(OC(=O)C[C@@H]2C(C(=O)OC)=CO[C@@H](O[C@@H]3O[C@H](CO)[C@@H](O)[C@H](O)[C@H]3O)/C2=C/C)cc1
inactive: Potency [1] | Potency [2] | activity change, negative = inhibition [3] 2.52% [at 11.6 µM] | activity, negative = inhibition [6] 2.4% [at 11.6 µM]

CC(C)=CCC/C(C)=C/CO[C@@H]1O[C@H](CO[C@@H]2O[C@@H](CO)[C@H](O)[C@H]2O)[C@@H](O)[C@H](O)[C@H]1O
inactive: Potency [1] | Potency [2] | Potency [3] | Potency [6]

C/C(=C\C1CCC(C)C2CCC3(C)OC123)C(=O)O (configuration not stated)
inactive: Potency [1] | Potency [2] | Potency [3] | Potency [6]

CC1(CO)CC(O)C2(C)CCC3(C)C(=CCC4C5(C=O)CCC(OC6OC(C(=O)O)C(O)C(O)C6OC6OC(C(=O)O)C(O)C(O)C6O)C(C)(C)C5CCC43C)C2C1 (configuration not stated)
inactive: Potency [1] | Potency [2] | activity change, negative = inhibition [3] -10.9% [at 11.6 µM] | activity, negative = inhibition [6] -13.8% [at 11.6 µM]

OCC(O)C(c1c[nH]c2ccccc12)c1c[nH]c2ccccc12 (configuration not stated)
inactive: Potency [1] | Potency [2] | Potency [3] | Potency [6]

CC1C2=CC(=O)OC2(O)CC2C1C(O)CC1C(C)(CO)CCCC21C (configuration not stated)
inactive: Potency [1] | Potency [2] | Potency [3] | Potency [6]

C=C1CCC2C(C)(C)CC(=O)CC2(C)C1CCC(C)CCO (configuration not stated)
inactive: Potency [1] | Potency [2] | Potency [3] | Potency [6]

COc1ccc(/C=C/C(=O)O[C@@H]2[C@@H](O)[C@@H](O)[C@H](O[C@H]3[C@@H]4C=CO[C@@H](O[C@@H]5O[C@H](CO)[C@@H](O)[C@H](O)[C@H]5O)[C@@H]4[C@@]4(CO)O[C@@H]34)O[C@H]2C)cc1
inactive: Potency [1] | Potency [2] | Potency [3] | Potency [6]

O=C(O)C[C@H]1CCC(=O)[C@@H]1C/C=C\CCO
inactive: Potency [1] | Potency [2] | Potency [3] | Potency [6]

CCC12CCCN3CCc4c(n(c5ccccc45)C(O)C1)C32 (configuration not stated)
inactive: Potency [1] | Potency [2] | Potency [3] | Potency [6]

CC(C)=CC[C@H]1O[C@]2(O)C([C@H]3CCC4[C@@]5(C)CC[C@H](O[C@@H]6O[C@H](CO)[C@H](O)[C@H](O[C@@H]7O[C@H](CO)[C@@H](O)[C@H](O)[C@H]7O)[C@H]6O[C@@H]6O[C@@H](C)[C@H](O)[C@@H](O)[C@H]6O)C(C)(C)C5CC[C@@]4(C)[C@]3(C)[C@H]2O)[C@@]1(C)O (some centres not stated)
inactive: Potency [1] | Potency [2] | activity change, negative = inhibition [3] 0.583% [at 11.6 µM] | activity, negative = inhibition [6] -2.88% [at 11.6 µM]

C/C=C(\C)C(=O)OCC1OC(OCC2OC(OC3(CO)OC(CO)C(O)C3O)C(O)C(O)C2O)C(O)C(O)C1O (configuration not stated)
inactive: Potency [1] | Potency [2] | Potency [3] | Potency [6]

C=C1Cc2c(Cl)cc3[nH]c4c5c3c2[C@@]2(O)[C@@H]1C[C@@H]2C(C)(C)O[C@H]5C1CC[C@@]2(O)[C@@]35O[C@@H]3[C@H]3OC(C)(C)[C@H]3O[C@H]5CC[C@]2(C)[C@@]41C (some centres not stated)
inactive: Potency [1] | Potency [2] | Potency [3] | Potency [6]

C/C=C(\C)C(=O)OC[C@H]1O[C@@H](O[C@H]2[C@@H](O[C@H]3O[C@H](COC(=O)/C(C)=C/C)[C@@H](O)[C@H](O)[C@H]3O[C@@H]3O[C@H](CO)[C@@H](O)[C@H](OC(=O)/C(C)=C/C)[C@H]3O)O[C@H](COC(=O)/C(C)=C/C)[C@@H](O)[C@@H]2O)[C@H](O)[C@@H](O)[C@@H]1O
inactive: Potency [1] | Potency [2] | activity change, negative = inhibition [3] 2.77% [at 11.6 µM] | activity, negative = inhibition [6] -1.03% [at 11.6 µM]

CC[C@@H]1[C@H]2CCCCN3C(=O)C[C@H]([C@@H]4[C@H]1OC(=O)[C@H]4C)[C@@H]23
inactive: Potency [1] | Potency [2] | Potency [3] | Potency [6]

Source: PubChem BioAssay (NCATS)
